Measurements published in publication PMC5540273 (PLoS ONE, 2017).
“And” between values parts separate entries of the source, which are not always exact repeats. Equal values may be shown once. Read-outs that look alike come from different tables or passages of the source.

Assays:
[1] = test system: BUB1; conditions: concentration: 1 μM, replicates: in singlicate, n = 1
[2] = test system: CAMK1B; conditions: concentration: 1 μM, replicates: in singlicate, n = 1
[3] = test system: CAMK1D; conditions: concentration: 1 μM, replicates: in singlicate, n = 1
[4] = test system: CAMK1G; conditions: concentration: 1 μM, replicates: in singlicate; n = 1
[5] = test system: CAMK1; conditions: concentration: 1 μM, replicates: in singlicate, n = 1
[6] = test system: CAMK2A; conditions: concentration: 1 μM, replicates: in singlicate; n = 1
[7] = test system: CAMK2B; conditions: concentration: 1 μM, replicates: in singlicate; n = 1
[8] = test system: CAMK2D; conditions: concentration: 1 μM, replicates: in singlicate, n = 1
[9] = test system: CAMK2G; conditions: concentration: 1 μM, replicates: in singlicate, n = 1
[10] = test system: CAMK4; conditions: concentration: 1 μM, replicates: in singlicate; n = 1
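Further: KINOMEscan kinase panel screen.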

Compound	%Inh [1]	%Inh [2]	%Inh [3]	%Inh [4]	%Inh [5]	%Inh [6]	%Inh [7]	%Inh [8]	%Inh [9]	%Inh [10]	%Inh ([1]; 1 µM)	%Inh ([2]; 1 µM)	%Inh ([3]; 1 µM)	%Inh ([5]; 1 µM)	%Inh ([8]; 1 µM)	%Inh ([9]; 1 µM)
O=C(Nc1cccc(-c2nn3ncccc3c2-c2ccnc(Nc3cccc(C(F)(F)F)c3)n2)c1)c1c(F)cccc1F [GSK299495]	80%	30%	21%	9%	32%	100%	100%	19%	11%	0%	–	–	–	–	–	–
Cn1ccc2ncnc(Oc3ccc(NC(=O)Nc4ccncc4)c(Cl)c3)c21	11%	0%	0%	0%	0%	0%	0%	0%	0%	7%	–	–	–	–	–	–
Cc1nnc(-c2ccc3ncc(-c4ccc(S(C)=O)cc4)n3c2)o1 (centres unmarked)	16%	6%	0%	26%	0%	0%	0%	25%	27%	0%	–	–	–	–	–	–
O=c1cc(N2CCOCC2)nc2n(Cc3cccc(Cl)c3Cl)c(C3CC3)nn12 [GSK2358994]	0%	0%	0%	5%	0%	25%	10%	18%	0%	5%	–	–	–	–	–	–
[2H]C([2H])(c1cccc(C(F)(F)F)c1C)n1ccn2c(=O)nc(N3CCOCC3)cc12 [GSK2336394]	52%	26%	0%	0%	0%	0%	0%	7%	3%	16%	–	–	–	–	–	–
CNc1ncnc2[nH]ncc12 [SKF-18355]	20%	0%	0%	0%	0%	0%	0%	0%	0%	0%	–	–	–	–	–	–
Cn1cc(-c2ccc3c(c2)CCN3C(=O)Cc2ccccc2Cl)c2c(N)ncnc21 [GSK2608885]	25%	33%	22%	13%	44%	0%	0%	17%	34%	0%	–	–	–	–	–	–
CC(C)Oc1ccc2c(-c3ccnc(Nc4ccc(N5CCN(C)CC5)cc4)n3)cnn2n1 [GW696155]	99.4%	96.3%	97.8%	56%	71%	44%	31%	54%	48%	0%	–	–	–	–	–	–
Cc1cccc(-c2nc(Nc3ccc4ncsc4c3)c3ccccc3n2)n1 [GW867588]	47%	21%	14%	0%	26%	0%	0%	2%	9%	0%	–	–	–	–	–	–
CN(C1=C(c2ccccc2)C(=O)NC1=O)c1ccccc1 [SB-334860]	0%	34%	3%	0%	6%	7%	11%	1%	3%	0%	–	–	–	–	–	–
COc1ccc(Nc2ncc(C#N)c(Nc3ccccc3C(N)=O)n2)cc1N1CCN(C)CC1.Cl [GSK1558669]	87%	100%	99.1%	83%	95.6%	92.5%	78%	83%	86%	0%	–	–	–	–	–	–
NS(=O)(=O)c1cccc(-c2ccc3nccc(-c4cccc(S(N)(=O)=O)c4)c3c2)c1 [GW867253]	17%	0%	0%	0%	0%	0%	0%	0%	0%	0%	–	–	–	–	–	–
O=C(c1ccc(-c2cc(-c3c[nH]nc3-c3ccccn3)ccn2)cc1)N1CCOCC1 [GW812171]	20%	0%	21%	0%	14%	0%	0%	0%	0%	0%	–	–	–	–	–	–
CC(C)(CN)c1nc(-c2ccc(Cl)c(O)c2)c(-c2ccncc2)[nH]1.O=C(O)C(F)(F)F [SB-477794]	–	–	–	0%	–	0%	0%	–	–	0%	100% and 98.2%	24% and 3%	10% and 9%	19% and 13%	11% and 0%	0% and 17%
Nc1nc(-c2ccc3c(N)n[nH]c3c2)cc(N2CCCC2)n1 [GSK2227430]	30%	3%	20%	0%	25%	0%	0%	0%	21%	0%	–	–	–	–	–	–
Cc1c2ccc(N(C)c3ccnc(Nc4cccc(S(N)(=O)=O)c4)n3)cc2nn1Cc1ccccc1.Cl.Cl [GW787226]	0%	0%	0%	11%	2%	0%	0%	0%	0%	16%	–	–	–	–	–	–
O=C1NC(=O)C(N2CCc3ccccc32)=C1c1cccc(Cl)c1 [SB-408010]	0%	0%	17%	0%	24%	0%	0%	10%	0%	1%	–	–	–	–	–	–
